# Bioassay records (PubChem BioAssay)
# Sampled rows, rich in hits. Any-hit rate of the full collection: about 4.7%.
# TIM10 inh = growth inhibitors of isogenic TIM10 control yeast, primary screen, counter-screen for tim10-1 yeast inhibitor project, luminescence, uHTS. S. cerevisiae TIM10 strain growth, BacTiter-Glo luminescence, 24 h. actives 1.4% (n = 330,000). inhibition, % at 10 µM;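 active = inhibition of 40% or more at the single tested concentration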;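 also: wild-type TIM10 isogenic control strain grown at permissive 25 °C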
# tim23-1 inh = growth inhibitors of tim23-1 mutant yeast, primary screen, luminescence, uHTS; S. cerevisiae tim23-1 growth, BacTiter-Glo luminescence, 24 h; inhibition, % at 20 µM; actives 1.3% (n = 330,000); AID 463212, 2010;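 active = growth inhibition of the mutant yeast at or above 50%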;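 also: temperature-sensitive mutant grown at 25 °C; plate controls were DMSO-treated mutant yeast for no effect and medium wells lacking yeast for full effect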
# EBI2 block = EBI2 receptor antagonists, beta-arrestin recruitment, primary screen, cell-based, luminescence, 7a,25-OHC stimulation, uHTS; actives 0.81% (n = 360,000); AID 651636, 2012; inhibition, % at 5 µM; 7a,25-OHC stimulated; in the data active = inhibition above about 38%;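 also: enzyme fragment complementation signal reports receptor beta-arrestin coupling in cells; 0% = agonist plus DMSO wells and 100% = wells without agonist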
# Target sequence (P32249 whole entry, looked up, the tested form may be a part): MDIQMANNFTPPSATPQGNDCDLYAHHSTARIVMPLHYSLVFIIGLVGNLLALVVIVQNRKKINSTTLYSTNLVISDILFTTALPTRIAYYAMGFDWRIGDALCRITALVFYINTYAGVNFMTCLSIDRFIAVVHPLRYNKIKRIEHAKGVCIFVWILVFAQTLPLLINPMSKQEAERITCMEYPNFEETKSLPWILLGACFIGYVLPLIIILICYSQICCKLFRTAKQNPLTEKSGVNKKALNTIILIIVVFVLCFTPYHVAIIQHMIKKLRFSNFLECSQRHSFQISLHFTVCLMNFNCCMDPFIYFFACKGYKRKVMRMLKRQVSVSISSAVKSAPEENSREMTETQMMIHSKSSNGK
# tim10-1 inh = growth inhibitors of tim10-1 mutant yeast, primary screen, luminescence, uHTS | inhibition, % at 20 µM | actives 2.2% (n = 330,000) | S. cerevisiae tim10-1 ts strain growth, BacTiter-Glo, 24 h | AID 463190, 2010;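 active = inhibition of at least 40%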;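 also: mutant grown at 25 °C; 0% = DMSO wells with yeast and 100% = wells holding no yeast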
# PfHsp90 yeast 2 = growth inhibition of PfHsp90-expressing yeast, primary screen, antimalarial PfHsp90 inhibitor project, S. cerevisiae, BacTiter-Glo luminescence, single point, set 2. BacTiter-Glo ATP, 48 h; yeast lacking PDR1 and PDR3 efflux regulators. inhibition, % at 9.4 µM. actives 0.32% (n = 310,000). AID 504621, 2011;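 active = every replicate shows inhibition above about 80%, whatever the replicate mean, limit read from the data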;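 also: 0% = DMSO neutral controls and 100% = 20 µM radicicol positive controls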
# SKKanGAS inh = S. pyogenes SKKanGAS growth inhibitors in kanamycin, primary screen, streptokinase expression inhibitor project, SKKanGAS strain, BacTiter-Glo luminescence. 6 h. inhibition, % at 7.5 µM. actives 1.3% (n = 300,000). AID 1662, 2009;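 active = mean replicate score, as percent of positive control median, at least 50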;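 also: strain carries kanamycin resistance gene driven by streptokinase promoter and grows in 40 µg/ml kanamycin; loss of luminescence reflects streptokinase promoter inhibition or plain growth inhibition; 0% = median of DMSO wells and 100% = positive control at its reference dose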
# tim23-1 confirm = tim23-1 mutant yeast growth inhibitors, confirmation, luminescence, single concentration | shares compounds with tim23-1 inh | S. cerevisiae tim23-1 growth, BacTiter-Glo luminescence, 24 h | inhibition, % at 20 µM | actives 83% (n = 4,400) | AID 463218, 2010;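 active = inhibition above about 39% in either of two replicate wells at 20 µM, limit read from the data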;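 also: temperature-sensitive tim23-1 mutant grown at 25 °C; 0% = DMSO wells with yeast and 100% = medium wells without yeast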
# Active calls of the source: *; / = no result shown.
SMILES,TIM10 inh,tim23-1 inh,EBI2 block,tim10-1 inh,PfHsp90 yeast 2,SKKanGAS inh,tim23-1 confirm
N#Cc1ccc(Nc2nc(-c3ccccc3)cs2)cc1,/,/,27.1,/,/,/,/
O=C(/C=C/c1ccco1)Nc1scc(-c2ccccc2)c1C(=O)O,9.5,54.8*,-9.0,-11.1,48.8,13.9,45.8*
O=C(O)c1cccc(-c2ccc(/C=N/n3cnc4sc5c(c4c3=O)CCCC5)o2)c1,0.2,52.3*,/,29.2,/,7.6,22.3
O=C(NCC(=O)N(c1cnc2ccccc2c1)C(C(=O)NC1CCCC1)c1ccncc1)c1ccco1 (stereo not drawn),12.9,68.0*,0.8,2.0,3.6,0.2,9.4
Cc1ccc(NC(=S)N/N=C/c2c(Cl)cccc2Cl)c(C)c1,25.9,51.5*,9.9,38.9,33.8,20.2,40.2*
CCC(C)NC(=O)C1CCN(C(=O)c2ccccc2)CC1 (stereo not drawn),12.8,11.8,3.7,9.5,-17.3,/,/
COc1ccc(OC)c(N(CCN2C(=O)c3ccccc3C2=O)C(=O)C2CCC(=O)C2C)c1 (stereo not drawn),/,/,-8.4,/,/,/,/
COc1cccc2sc3cc(NCc4ccc5c(c4)OCO5)ccc3c(=O)c12,16.7,67.8*,0.8,-32.7,0.4,/,56.1*
O=C(N/N=C/C(Br)=C/c1ccccc1)c1ccccc1F,37.2,69.0*,-7.7,-0.3,27.7,2.9,51.1*
CC(C)(C)n1nc(Cc2cccc3ccccc23)c2c(N)ncnc21,22.0,62.1*,-5.0,28.2,-14.3,12.8,62.4*
COc1ccc([C@H]2CC(=O)C=C(c3cc(F)ccc3OC)C2)cc1,13.8,25.9,18.7,21.6,-1.0,/,/
Cc1noc(C)c1NC(=O)Nc1ccc2c(c1)CC(=O)N([C@H](C)CO)C[C@@H](C)[C@H](CN(C)CC1CCCCC1)O2,-7.8,-7.6,-4.2,-8.1,9.4,/,/
CCCCC(=O)NC(c1ccc(Cl)cc1)c1ccc2cccnc2c1O (stereo not drawn),-41.7,56.0*,5.6,-18.9,113.6*,70.0*,49.3*
COc1ccc(OC)c(/C=C/C(=O)OCC(=O)NCc2ccccc2)c1,10.0,31.4,3.0,8.6,-4.5,/,/
O=C(NCC(=O)N1CCCCCCC1)c1ccc(Cl)c(Cl)c1,/,/,8.9,/,/,/,/
FC(F)(F)c1ccc(/C=N/n2c(C3CCCCC3)n[nH]c2=S)cc1,26.1,64.0*,-0.3,36.5,-16.4,25.0,29.8
NNc1ncnc2scc(-c3ccc(Cl)cc3)c12,31.3,58.2*,2.8,6.3,19.1,0.0,49.6*
OC[C@@H]1[C@@H](c2ccc(F)cc2)C(c2cccc(Cl)c2)=NN1c1ccccc1,16.3,52.6*,26.0,20.9,-24.5,/,38.8
CCc1ccc2c(Cl)c(C(=O)N/N=C/c3c[nH]c4ccccc34)sc2c1,19.8,52.1*,5.0,9.2,4.3,69.2*,38.6*
N#Cc1nc(-c2cccc3ccccc23)oc1NCC1CCCO1 (stereo not drawn),33.1,53.9*,-2.0,29.5,/,0.8,51.6*
O=C(COC(=O)c1ccc2ncsc2c1)Nc1cc(Cl)ccc1F,9.7,55.5*,-9.0,30.3,-12.8,/,41.1*
COC1CC(NC(C)=O)C(OC(=O)c2ccccc2)C(CBr)O1 (stereo not drawn),/,/,-4.3,/,/,/,/
Cc1nn(-c2cccc(C(F)(F)F)c2)c(Cl)c1/C=N/Nc1cccc(C(=O)O)c1,/,/,11.8,/,-2.7,9.0,/
CC(C)CCNc1nc(N)c([N+](=O)[O-])c(N2CCCCCC2)n1,26.1,50.0*,-13.1,20.8,-32.9,30.3,32.0
Cc1ccc(C(=O)Nc2nccs2)cc1,26.1,16.4,-6.1,-10.7,-5.3,3.0,/
SMILES,TIM10 inh,tim23-1 inh,EBI2 block,tim10-1 inh,PfHsp90 yeast 2,SKKanGAS inh,tim23-1 confirm
CCc1oc2ccccc2c1C(=O)c1cc(Br)c(O)c(Br)c1,17.3,55.8*,-2.1,-16.3,-2.1,49.7*,-19.9
Cc1c(C(=O)N2CCN(C/C=C/c3ccccc3)CC2)oc2c(F)cccc12,13.7,28.9,32.1,13.3,-7.1,/,/
O=C(c1cc2ccccn2n1)N1CCN(c2cccc(C(F)(F)F)c2)CC1,8.5,26.1,10.5,21.9,-19.2,-8.3,/
Cc1c(NS(=O)(=O)c2cccs2)cccc1-c1nc2cccnc2s1,27.6,59.4*,-14.2,33.1,4.4,-2.5,56.2*
COc1ccc(NS(=O)(=O)c2ccc(N3CCCC3)c(NC(=S)Nc3cccc(S(=O)(=O)N(C)C)c3)c2)cc1,27.0,51.8*,/,23.0,/,2.7,77.8*
Cc1cn([C@H]2C[C@H](O)[C@@H](CCC(=O)NCCc3cccs3)O2)c(=O)[nH]c1=O,/,/,-7.8,/,/,/,/
CC(=O)NC(c1ccc(Cl)cc1Cl)c1ccc2cccnc2c1O (stereo not drawn),-36.5,57.8*,7.9,-1.0,106.1*,73.2*,57.0*
NC(=S)NNc1cccc2cccnc12,17.5,58.0*,-5.7,19.6,-1.5,6.9,18.6
Cc1c(NC(=O)CCc2ccccc2)cccc1[N+](=O)[O-],-1.7,13.6,6.6,3.1,-6.2,-3.5,/
O=C(c1sccc1Br)N1CCN(Cc2ccc3c(c2)OCO3)CC1,6.3,9.4,4.5,3.9,-2.0,-7.8,/
C[C@H](O)[C@@H]1C(=O)N2CCc3c([nH]c4ccccc34)[C@@H]2C[C@@H]1N(C)S(=O)(=O)c1ccccc1,/,/,-13.3,/,/,/,/
O=C(CCl)Nc1cn(-c2ccccc2)nc1-c1ccc(F)cc1,11.6,60.6*,2.2,27.6,/,-0.6,31.6
O=C(/C=C/c1c[nH]c2ccccc12)c1cccc2ccccc12,37.2,54.0*,33.9,24.9,4.2,28.3,61.8*
O=C(COC(=O)C12CC3CC(CC(Cl)(C3)C1)C2)Nc1ccccc1,12.9,54.2*,-9.4,0.1,0.7,/,46.0*
Cc1ccc(C(=O)NNC(=O)C2CCN(c3nccc(C)n3)CC2)cc1,-2.4,17.8,3.3,-7.9,14.2,1.7,/
CCc1cc(C(=O)c2ccc(C)cc2)c(NC(=O)CCl)s1,28.0,50.3*,-2.2,39.7,-8.7,-3.9,49.0*
O=C(CSCc1ccc(F)cc1)NCc1ccco1,-13.2,14.0,-2.0,15.6,/,1.8,/
